# Test results: PubChem BioAssay (NCATS)
# Results filed as inconclusive are left out. Activity calls are given as the source filed them. Unless noted, calls come from the whole dose curve; as a rule, active = well fitted curve in the direction sought with a large enough effect; inconclusive = small, poorly fitted or top-dose-only effect, or another doubt; inactive = no such curve, though single readings can be large; an effect the other way counts as inactive or inconclusive.
# Columns and labels:
# [1] = HPAF-II 24hr Apoptosis Induction qHTS against the NCATS CANVASS Library (AID 1347356); note: 0% is about no effect
# Procedure, shortened: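 Caspase-Glo 3/7 luminescence, read after 15 min room-temperature development, measures apoptosis in HPAF-II cells treated 24 h at 37 degrees C with an 11-point concentration series; 500 cells/well; doxorubicin control.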
# [2] = HEK293 18hr Apoptosis Induction qHTS against the NCATS CANVASS Library (AID 1347357); note: 0% is about no effect
# Procedure, shortened: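 Cells seeded at 500/well in DMEM + 10% FBS. Compounds pinned, 11 concentrations. 18 h, 37 degrees C/5% CO2. Caspase-Glo 3/7 added, 15 min RT dark, luminescence read.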
# [3] = HPAF-II 12hr Apoptosis Induction qHTS against the NCATS CANVASS Library (AID 1347358); note: 0% is about no effect
# Procedure, shortened: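 Caspase-3/7 activation by DEVD-substrate luminescence (Caspase-Glo 3/7, 15 min, room temperature) after a 12-hour compound exposure in 11 concentrations, of HPAF-II pancreatic cells seeded at 500/well in DMEM with 10% FBS.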
# [4] = HEK293 24hr Apoptosis Induction qHTS against the NCATS CANVASS Library (AID 1347359); note: 0% is about no effect
# Procedure, shortened: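 HEK293 cells, 500 per well, exposed to an 11-point compound series for 24 hours at 37 degrees C. Caspase 3/7 activity read by Caspase-Glo luminescence (DEVD substrate) after 15 min at room temperature.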
# [5] = HPAF-II 18hr Apoptosis Induction qHTS against the NCATS CANVASS Library (AID 1347360); note: 0% is about no effect
# Procedure, shortened: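 Seed HPAF-II cells at 500/well in DMEM + 10% FBS, pin-transfer compounds, incubate 18 hours at 37 degrees C/5% CO2, add Caspase-Glo 3/7 reagent, wait 15 min, read luminescence.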
# [6] = qHTS for ATAD5 Agonist screened against the NCATS CANVASS Library (AID 1347367);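 note: luciferase reporter driven by ATAD5 which rises upon DNA damage; 0% is about no effect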
# Procedure, shortened: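 HEK293T-ATAD5 luc reporter; 2000 cells/well; 5hr settle; cpd 11-pt qHTS; 16hr 37C 5% CO2 dark; viability by CellTiter-Fluor (AFC fluorescence); then luciferase luminescence, 30min RT.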
# [7] = target: Nuclear receptor subfamily 1 group I member 3 (Homo sapiens) (UniProt Q14994); assay: qHTS for Constitutive Androstane Receptor (CAR) Agonist screened against the NCATS CANVASS Library (AID 1347373);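 note: every well also contained 1.5 µM PK11195 alongside the test compound; 0% is about no effect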
# Sequence of Nuclear receptor subfamily 1 group I member 3 (Homo sapiens) (Q14994 whole entry, looked up): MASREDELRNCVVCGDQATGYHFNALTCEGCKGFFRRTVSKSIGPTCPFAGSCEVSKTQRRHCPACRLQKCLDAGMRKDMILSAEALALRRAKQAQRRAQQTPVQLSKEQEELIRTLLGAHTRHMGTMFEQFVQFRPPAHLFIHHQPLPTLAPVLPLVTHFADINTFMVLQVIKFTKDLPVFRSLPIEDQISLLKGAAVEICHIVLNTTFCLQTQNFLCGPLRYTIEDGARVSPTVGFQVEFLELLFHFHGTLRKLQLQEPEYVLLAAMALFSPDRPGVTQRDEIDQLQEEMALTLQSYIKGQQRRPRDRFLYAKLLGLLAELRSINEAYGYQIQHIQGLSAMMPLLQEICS
# Procedure, shortened: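 Agonist mode with 1.5uM PK11195 present: compounds for 24hr on HepG2-hCAR-CYP2B6 cells. CellTiter-Fluor fluorescence (ex 405, em 540 nm) gives viability; ONE-Glo luminescence reports CAR activation.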
# [8] = DH5-alpha competent E. coli microbial cell viability qHTS against the NCATS CANVASS Library (AID 1347377); settings: outcome: dose series up to 46.1 µM unless noted; note: 0% is about no effect
# Procedure, shortened: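 Bacterial viability as ATP-dependent luminescence (BacTiter-Glo), read after overnight 37 °C exposure of DH5-alpha competent E. coli to compounds in 11-point titration.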
# [9] = qHTS for H2AX Agonists against the NCATS CANVASS Library (AID 1347378);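 note: phospho-H2AX S139 level in CHO-K1 lysates by TR-FRET emission ratio; 0% is about no effect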
# Procedure, shortened: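 CHO-K1, 1000 cells/well, o/n 37C; cpd several conc, 3 hr 37C, 0.76% DMSO; lyse 30 min RT; cryptate anti-pH2AX(S139) + d2 anti-H2AX, 24 hr RT; HTRF 665/620.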
# [10] = qHTS for Inflammasome Signaling Inhibitors: IL-1-beta AlphaLISA screen against the NCATS CANVASS Library (AID 1347379);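 note: human THP-1 cells primed with LPS then triggered with ATP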
# Procedure, shortened: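 Secreted IL-1B from human THP-1 cells quantified by AlphaLISA 16 hr after compound addition (final up to 57.5 uM). A 1 hr compound pretreatment preceded inflammasome activation with 250 ng/mL LPS plus 1.25 mM ATP (final).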
# [11] = qHTS for activators of dead-cell proteases activity screened against the NCATS CANVASS Library (AID 1347392);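 note: luminescence from protease leaking out of membrane-damaged cells cleaving impermeant substrate; 0% is about no effect; rising signal means more cytotoxicity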
# Procedure, shortened: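 HepG2, 2000 cells/well, 18 h attach; cpd 11-pt, 5 h 37C 5% CO2; CytoTox-Glo (AAF-aminoluciferin) 15 min RT; luminescence read.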
# [12] = qHTS to identify inhibitors of the type 1 interferon - major histocompatibility complex class I in skeletal muscle: primary screen against the NCATS Mechanism Interrogation Plate v5.0 (MIPE) Libary (AID 1347411); note: potency is the fitted concentration of half-maximal effect; nearly all actives have a fitted effect of over 65% in size
# Procedure, shortened: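 Luminescence from CRISPR HiBit-tagged endogenous HLA-B in human myoblasts reported MHC class I level after 24 h of IFN-beta (4 ng/ml) plus compound. Compounds ran as 11-point 1:3 series, top 46 uM final.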
# [13] = Primary qHTS for inhibitors of nuclear receptor binding SET domain protein 2 (NSD2) in an isogenic RCH-ACV NSD2 p.E1099K mutant (9B) (AID 1645876); note: potency is the fitted concentration of half-maximal effect; nearly all actives have a fitted effect of over 70% in size
# [14] = Primary qHTS for inhibitors of nuclear receptor binding SET domain protein 2 (NSD2) in an RCH-ACV wild type WT cells (2C) (AID 1645877); note: potency is the fitted concentration of half-maximal effect; nearly all actives have a fitted effect of over 70% in size
# [15] = target: Glutathione peroxidase 1 (Homo sapiens) (UniProt P07203); assay: Primary qHTS Assay for Inhibitors of Recombinant Selenoprotein Glutathione Peroxidase 1 (GPX1) (AID 1845191); note: nearly all actives have a fitted effect of over 65% in size
# Sequence of Glutathione peroxidase 1 (Homo sapiens) (P07203 whole entry, looked up): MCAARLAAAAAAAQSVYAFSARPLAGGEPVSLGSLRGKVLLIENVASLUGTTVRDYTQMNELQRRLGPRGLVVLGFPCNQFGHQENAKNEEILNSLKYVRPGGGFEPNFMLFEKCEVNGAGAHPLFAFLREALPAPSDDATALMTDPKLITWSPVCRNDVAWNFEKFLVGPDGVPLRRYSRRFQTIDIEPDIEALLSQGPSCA
# Procedure, shortened: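 GR-coupled readout: NADPH consumption tracked by fluorescence, ex 340/em 450 nm, at t=0 and after 15 min at RT. Final mix 10 nM GPX1, 1 mM GSH, 0.5 mM CHP, 0.5 mM NADPH, 100 nM GR, 0.01% BSA, following 30 min enzyme–compound preincubation.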
# [16] = target: Phospholipid hydroperoxide glutathione peroxidase GPX4 (Homo sapiens) (UniProt P36969); assay: Primary qHTS Assay for Inhibitors of Recombinant Selenoprotein Glutathione Peroxidase 4 (GPX4) (AID 1845192); settings: outcome: dose series up to 50 µM unless noted; note: % is set by controls: 0 for no effect and ±100 for the full control effect; nearly all actives have a fitted effect of over 65% in size
# Sequence of Phospholipid hydroperoxide glutathione peroxidase GPX4 (Homo sapiens) (P36969 whole entry, looked up): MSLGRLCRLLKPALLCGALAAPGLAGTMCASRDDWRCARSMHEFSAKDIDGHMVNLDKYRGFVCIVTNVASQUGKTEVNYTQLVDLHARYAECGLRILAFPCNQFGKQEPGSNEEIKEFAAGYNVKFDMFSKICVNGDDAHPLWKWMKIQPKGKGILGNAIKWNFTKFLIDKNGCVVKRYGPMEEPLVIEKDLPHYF
# Procedure, shortened: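 Steps: GPX4 plus compound, 30 min RT; add GR/GSH/NADPH master mix; start with cumene hydroperoxide; read 340/450 nm fluorescence at 0 and 15 min. Finals were 200 nM GPX4, 1 mM GSH, 0.5 mM CHP, 0.5 mM NADPH, 100 nM GR.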
# [17] = qHTS drug screen for cell cycle checkpoint inhibitors in PARPi-resistant BRCA-mutant ovarian cancer cell lines. (AID 1963452; calls by dose curve; note: potency is the fitted concentration of half-maximal effect); settings: PEO1/OlaR viability, CellTiter-Glo luminescence, 96 h; for Z-AUC: stronger effect = lower value
# Procedure, shortened: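 PEO1, PEO4 and PEO1/OlaR ovarian cancer cells, 600 per well, exposed 96 h at 37C to a dilution series. Viability read by CellTiter-Glo luminescence, normalized to DMSO and empty wells; activity summarized as Z-AUC.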
# [18] = qHTS assay to identify inhibitors of the type 1 interferon - major histocompatibility complex class I in skeletal muscle: Counter screen cell viability and HiBit confirmation (AID 1347412); settings: iHSKM muscle cells + IFN-b, HiBiT or CellTiter-Glo, 24 h; for activity change, negative = inhibition: at 45.9 µM (top of the series); note: potency is the fitted concentration of half-maximal effect; for activity change, negative = inhibition: % is set by controls: 0 for no effect and ±100 for the full control effect; for all read-outs here: nearly all actives have a fitted effect of over 60% in size
# Procedure, shortened: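 Luminescence read-out: Nano-Glo HiBiT lytic signal from C-terminally HiBiT-tagged HLA-B in CRISPR-edited human myoblasts, plus CellTiter Glo ATP as viability counter screen. IFN-beta 4.0 ng/ml; 24 hrs treatment at 37 C, 5% CO2.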
# [19] = measured here: PEO1 parental Z-AUC
smiles,measurement,setting,value
O=C1CCC(=O)N(O)CCCCCNC(=O)CCC(=O)N(O)CCCCCNC(=O)CCC(=O)N(O)CCCCCN1,outcome,[1],inactive
same,Potency,[2],inactive
same,Potency,[3],inactive
same,Potency,[4],inactive
same,Potency,[5],inactive
same,Potency,[6],inactive
same,Potency,[7],inactive
same,outcome,[8],inactive
same,Potency,[9],inactive
same,Potency,[10],inactive
same,Potency,[11],inactive
O=C(/C=C/C#Cc1cccc(NS(=O)(=O)c2ccccc2)c1)NO,Potency,[12],2550 nM (active)
same,Potency,[13],456 nM (active)
same,Potency,[14],574 nM (active)
same,Potency,[15],inactive
same,Potency,[16],inactive
same,Z-AUC,[17],-0.732 (inactive)
same,Z-AUC,[17]; [19],-0.336
same,Z-AUC,[17]; measured here: PEO4 Z-AUC,-0.647
same,Potency,[18]; HiBiT,6250 nM (active)
same,"activity change, negative = inhibition",[18]; Viability,-1.87% (inactive)
CN(C)CCN1C(=O)c2cccc3cc(NC(N)=O)cc(c23)C1=O,Potency,[12],7390 nM (active)
same,Potency,[13],2350 nM (active)
same,Potency,[14],1860 nM (active)
same,Potency,[15],inactive
same,Potency,[16],inactive
same,Z-AUC,[17],-0.63 (inactive)
same,Z-AUC,[17]; [19],-1.2
same,Z-AUC,[17]; measured here: PEO4 Z-AUC,-1.08
same,Potency,[18]; HiBiT,17600 nM (active)
same,"activity change, negative = inhibition",[18]; Viability,-14% (inactive)
CC(=O)Nc1cc(Oc2ccc3c(nc(Nc4ccc(F)cc4F)n3C)c2C)ccn1,Potency,[12],262 nM (active)
same,Potency,[13],11800 nM (active)
same,Potency,[14],2630 nM (active)
same,Potency,[16],inactive
same,Z-AUC,[17],-0.216 (inactive)
same,Z-AUC,[17]; [19],-0.646
same,Z-AUC,[17]; measured here: PEO4 Z-AUC,-1.5
same,Potency,[18]; HiBiT,1110 nM (active)
COc1cc2c(NC3CCN(C4CCCCC4)CC3)nc(N3CCCN(C(C)C)CC3)nc2cc1OCCCN1CCCCC1,Potency,[12],11700 nM (active)
same,Potency,[13],4680 nM (active)
same,Z-AUC,[17],1.47 (inactive)
same,Z-AUC,[17]; [19],1.1
same,Z-AUC,[17]; measured here: PEO4 Z-AUC,0.674
same,Potency,[18]; HiBiT,17600 nM (active)
same,Potency,[18]; Viability,24900 nM (active)
C[C@@H](Oc1ccc2[nH]nc(/C=C/c3cnn(CCO)c3)c2c1)c1c(Cl)cncc1Cl,Potency,[12],930 nM (active)
same,Potency,[13],833 nM (active)
same,Potency,[14],417 nM (active)
same,Potency,[15],inactive
same,Z-AUC,[17],-1.01 (inactive)
same,Z-AUC,[17]; [19],-0.521
same,Z-AUC,[17]; measured here: PEO4 Z-AUC,-0.403
same,Potency,[18]; HiBiT,557 nM (active)
COc1nc(OCc2cccc(-c3ccccc3)c2C)ccc1CNCCNC(C)=O,Potency,[12],16500 nM (active)
same,Potency,[13],7420 nM (active)
same,Potency,[14],7420 nM (active)
same,Potency,[15],inactive
same,Potency,[16],inactive
same,Z-AUC,[17],-0.638 (inactive)
same,Z-AUC,[17]; [19],-0.646
same,Z-AUC,[17]; measured here: PEO4 Z-AUC,-0.574
same,"activity change, negative = inhibition",[18]; HiBiT,-16.7% (inactive)
OC1CCC(Oc2cccc3cnc(Nc4ccc5nc[nH]c5c4)nc23)CC1 (centres undefined),Potency,[12],523 nM (active)
same,Potency,[13],590 nM (active)
same,Potency,[15],inactive
same,Potency,[16],inactive
same,Z-AUC,[17],-1.25 (inactive)
same,Z-AUC,[17]; [19],-1.54
same,Z-AUC,[17]; measured here: PEO4 Z-AUC,-0.421
same,Potency,[18]; HiBiT,557 nM (active)
same,"activity change, negative = inhibition",[18]; Viability,9.5% (inactive)
Cc1c[nH]c2nc(Nc3ccc(N4CCN(C)CC4)c(F)c3)nc(-c3cccc(CC#N)c3)c12,Potency,[12],2340 nM (active)
same,Potency,[13],525 nM (active)
same,Potency,[14],332 nM (active)
same,Potency,[15],inactive
same,Z-AUC,[17],-0.269 (inactive)
same,Z-AUC,[17]; [19],-0.34
same,Z-AUC,[17]; measured here: PEO4 Z-AUC,-0.115
same,Potency,[18]; HiBiT,1760 nM (active)
CCc1cnn2c(NCc3ccc[n+]([O-])c3)cc(N3CCCC[C@H]3CCO)nc12,Potency,[12],5.2 nM (active)
same,Potency,[13],37.2 nM (active)
same,Potency,[14],37.2 nM (active)
same,Potency,[15],inactive
same,Potency,[16],inactive
same,Potency,[17],245 nM (active)
same,Z-AUC,[17]; [19],-2.15
same,Z-AUC,[17]; measured here: PEO4 Z-AUC,-1.73
same,"activity change, negative = inhibition",[18]; Viability,5.42% (inactive)
